# Results from the supplement of paper PMC10105736.
# Values without a mark were called inactive.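 Rule for the calls: active = MAPPIT score above the 99th percentile of random reference set scores in the same batch; inactive = at or below it.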
# B1: mRpL39 (protein)
# chain: MSAATKLHKTSWCALRQLQQYRTKANFSGSSASLAKRNDLFNQEQRRQRDAVGRIDKIEVRYLGLPEDVTLVMNGNISTPFNCAQHLSEGHCKRSALALIDGSVPWDMHRPLQESCTLQLLNFHVSEPHVVNKAFWRTCSFMLGAALNRAFKPEANLQLHSFPGPNIKSGSFVHDIVLQTQNWEPGKEEMRALSAEMVKLAAQDLRIERLDVQQDLAQEMFKDSKYKSEQLPSISQQTNGRVTLYRLGDHIDISRGPMVASTSFLGKCVISAAHKVAEEGPSGAFYRIQGVALPSGFQLNHVAFGVLEERSKKPSPARLPNEPFEEQQQLQLS
# B2: Cbp80 (protein)
# chain: MSRRRAHDTEDEGYDHRRNKRRRVSENQEIEDRLESLILRVGERSTSSVESNLEGLVSVLEADLGTFRLKILRILSDCAVRMPEKCTVYTTLVGLLNAKNYKFGGEFVDHMVKTFKESLKMCRWDAARYSLRFLADLVNCHVISATSLLQLLDTMIDVSNEDTVPQVRRDWFVFAVLSTLPWVGRDLYEKKESALESLLLRIEVYLNKRSKKHHNALRVWSSDAPHPQEEYLDCLWAQIRKLRQDNWAEKHIPRPYLVFDSILCEALQHNLPTIVPPPHHDNFEYPMPWVVYRMFDYTDCPDGPNLPGAHSIERFLIEEHLHHIIETYHHERKDCAAQLLSFPYKHKIPLEYCIVEVVFAELFHMPTPRYLDICYGSILIELCKLQPATLPQVLAQATEILFMRIDSMNTSCFDRFVNWFSYHLSNFKFTWSWDEWDSCLLLDGEHPRPKFIQEVLQKCLRLSYHQRITEMMPTTYAKLIPLTPVPNYKYANEEAANLPGTTVAHQLVVAIRQKCTPEEVVNILKDIPNSGYSGEEMSDGSFNALKIDVFVQTLLNLGSKSFSHSFAAISKFHSVFRALAETEEAQICILHNIFELWSSHQQMMVVLIDKLLKLQIVDCSAVATWIFSKEMTGEFTKLYLWEILHLTIKKMNKHVIKLNTELSEAKEKLAKADSSSSDSEDDSSHKRKKPITHADKPSEEVVERMEEKLEAANVNQKRLFLIVFQRFIMILSEHLLRSDTDGRDPDTDWYRWTIGRLQQVFLMHHEQVQKYSSTLETLLFTSDLDTHILEVFQQFVALRA
# B3: Fer1HCH (protein)
# chain: MVKLIASLLLLAVVAQAYGDFKCSLAVPEITKDWVDMKDACIKGMRNQIQEEINASYQYLAMGAYFSRDTVNRPGFAEHFFKAAKEEREHGSKLVEYLSMRGQLTEGVSDLINVPTVAKQEWTDGAAALSDALDLEIKVTKSIRKLIQTCENKPYNHYHLVDYLTGVYLEEQLHGQRELAGKLTTLKKMMDTNGELGEFLFDKTL
# B4: Inx7 (protein)
# chain: MLNTFSSVRQYLKFDLTRVVIDNIVFKLHYRWTFVILLVATLLITSRQYIGEHIQCLSDGVVSPVINTFCFFTPTFTVVRDQNQTAYRPGSEPPGIGAFDPEKDTIKRHAYYQWVPFVLFFQALCFYIPHALWKSWEGGRIKALVFGLRMVGLTRYLKNDSLRIGKLNIPSMAEAEERVKDIRRTMIDRMRLNQSWGAHLVFAEVLNLINLLLQITWTNRFLGGQFLTLGPHALKNRWSDELSVLDLVFPKITKCKFHKFGDSGSIQMHDALCVMALNIMNEKIYIILWFWYAFLLIVTVLGLLWRILTLCFYRNVTFTRWSLYWAKPGQLDENELLAVIDKCNFSNWMFLFFLRSNLSEFLFKKVIYHLASEFPNPDHDNDVNAYREAPPTPAKNRYPELSGLDTIDSPLLHLRRNGSPSAGGAQGPSTSDMAKLPV
# B5: frj (protein)
# chain: MSIDDVIYVICLLGCIGAGSYVKKIADEGQRKLVSTGLGVLVVVIVSGLHSLHCFVSLALGTAAVLLVHPSKGHLVTFAVMFGYLVFFRIFDFYFGIPGHTNMIQMILTLKVSGIAFEKTAAWKRLQAHDEQKKNDQRDVHQESPIEITDYDVELQSLSAAEILHYSFNYIGVLTGPYYRYRTYRDYFEMPFKTYAPTVEATLEKLKYAVFYCALYLATNYMWPLDYALSDEFFNDRSFVYRLLYVWPTFFTFRARIYTGLTLSECVCTMAGFGAYPDESDPNNGEGPRKRYQHLKRDADKHTYNFTTIVNTRVLEVERCWTFREGMKHWNVCVQYWLAVNVYKLFPSKKYRTGATLLCSAYWHGFRPGHYFCIMGAPFYVSLEDMWDKLVRKSATGTSRRVIDVIFWIFKWFAFSYLGEAFLLSSFGNIWRFYSSVYHIGYISWAAMTALGFYLTSQRKAAERRKKRAAEKAAGGDGIAAAIEKEKAQ
# B6: rad50 (protein)
# chain: MSSIESLSIQGIRSFGTYADDLQSIKFSSPVTLILGENGCGKTTVVECLKYALTGECPPGSDRGKSFVHDPKIFGLNEVLAQIKMQVRDRRGAQVSICRTMKVSKKRNKMSFETMDSTINFLTGAGQSKREKQDSLSGRSVDIDVAISDFMGVSKAIINNVLFCHQEDSSWPLDESKKLKEKFDAIFGITEYNKALDKIIKLRKEAMEELKIKEANIKHVAYLKQEMEVKTLNLQKAQRKCDAIKAQCSECEEEMKPIEARLVEIRNVEFEIGKYQAQKVEMDTKHKNCKDQISTLTLKIKKPFRGTLDELDQEISNFDQRMLEMRQKRTEVEGDLSQIKRSSVAEQEKLGTQDRKHCLAKQRHQSELACRAQLLKRVKEFCRELHIPIDCDLVEQPEKMGEVLRDIEAMIITKHCEITEIVEQNEKADRSRQVKIDELRIELTKSEQSVTAQEKQRESSKRESETLGVEIKKIETSMQDLKKLEKEINEVNELYESATKNIDQQAIKDAIARKKASIAENQIQFKKLDEQLTFLGSMAKLVAECSLKQKELDKKNQEVHRVRSRHSDHFGKLFKEPITCNYRRSMQVVYEKLRREIQELNEKANTQKLKEQSYEIKRKNLISDISRMEKELKDSEELIYQKCRSTPYDDLLERSKTTISKLQFDHGALKSSEALYKKYIQKMDEEPSCPLCHHNMTSDEACDLTSELTDEIQKLPDNITRAEKALKAEQIKYENLLQLKPTILKVKELKDSLPQKKEELKKVEELLGDSVSEYETLIALIGEPTHNMELANSMMGDMSLLDEALKDSARLTKDLDLQKGQLPASYDSSVSMDDLQAEKSKVSKELETERKELESAQNAVQQQMDALNRLREKKNSLKDRQIHLREGLQSLPQLKERLEKLNSFLTTVASEISELKAKIQPLKLNLRAAIEEKERLKKSESEKLAQLNSKYNSYKSTDHDIQRLNKEAEDYAKLDLRNEIKKLDEIIMASKDKLRKLEAEISLKTDELETIKTECSNQQTVERDLKDNRELKQLEDKEAKLRESCQVLDKQLGNLDFHSVSKEKVNLTKQRDKATVRKGELLGQLGEIHSQVNKLQREIDEPRFKESLKNFRKANYEIEVTRLCIEDLGQYRLALEWALIQFHSEKMEMINRLIREYWRKIYRGNDIDYIQVKTDEVSSDASADRRKTYNYRVVQSKNYSEIEMRGRCSAGQRVLASLIIRLALAETFSSNCGVLALDEPTTNLDRANINSLCEALNCIVEERQSQSNFMLIIITHDENFVSSLGKITSYHRVFRNEECKSVIRRVEAGPSKKALIDQ
# B7: CG9393 (protein)
# chain: MEMQLGAMLYVYKGEYGLPSIDFECLRALCLLRFTRCPMDVQTSSNPLRSGAGKLPYLQIGNQKFAGYRQIKRVLDLEGYPIDAHLSTKQKHLSTAYANWVFTNLHAYYHYFLFGEPHNFDTTTRGLYAKRTPFPFNFYYPSSYQREACDVVQVMAGFDVNDKLDKHEGDYLVVNAKKVVNLLSRKLGRKVWFFGDTYSEFDAIVYSYLAIIFKIALPNNPLQNHIKGCQNLVNFINRITKDIFRIEGYSSVKLTKTPSGTEASLTASERKFLDSELNTKIVAGVGAVLAMGAFAAWRGIYNQLTTRSSTDYDGIDYEDDEMEEGLD
# B8: pip (protein)
# chain: MSLNAERSYKMKLRDVENAFKYRRIPYPKRSVELIALLAISCTFFLFMHTNKLNSRLKEMEVKLQPSEFSALGLTGNHISGHDAGKHDDINTLHGTYQYLKSTGQKVGYNVHDRRSSEEQLRTPTAHGHHHDHHSHHHHMHQQEKIDGHKHKASHDKQLAVPDNKHKEDEVHYEDDEDEVEENDDDLANDVGTTDSEGFNFKADLLNNTKYAEVDFVFFNRVPKVGSQSLMELMARLGKINGFTHARNKGSAHETIVMNKQRQNDLIADLLTRPKPHIYSQHIAYINFTRFHLPKPIYINLIRDPIDRIISWHYYIRAPWYYRDMQAKLGENAIPMPSEEFMNLDLDTCVRNHDPHCTFTQMQIKNPVGDHRRQTLFFCGMNQKLCMPFNSEAAMQKAKRTVETEYAVVGTWEDTNITLSVLEAYIPRYFRNAKVAYYLGKDRLSRVNRNNVTRIVSDETRLILRKNLTNEIEFYEFCKQRLYLQYAALSHGKRFGEDDYLLVPEQQNEYNEDY
# B9: Vha55 (protein)
# chain: MNAQQAQREHVLAVSRDFISQPRLTYKTVSGVNGPLVILDEVKFPKFAEIVQLRLADGTVRSGQVLEVSGSKAVVQVFEGTSGIDAKNTLCEFTGDILRTPVSEDMLGRVFNGSGKPIDKGPPILAEDFLDIQGQPINPWSRIYPEEMIQTGISAIDVMNSIARGQKIPIFSAAGLPHNEIAAQICRQAGLVKLPGKSVLDDHTDNFAIVFAAMGVNMETARFFKQDFEENGSMENVCLFLNLANDPTIERIITPRLALTAAEFLAYQCEKHVLVILTDMSSYAEALREVSAAREEVPGRRGFPGYMYTDLATIYERAGRVEGRNGSITQIPILTMPNDDITHPIPDLTGYITEGQIYVDRQLHNRQIYPPVNVLPSLSRLMKSAIGEGMTRKDHSDVSNQLYACYAIGKDVQAMKAVVGEEALTPDDLLYLEFLTKFEKNFISQGNYENRTVFESLDIGWQLLRIFPKEMLKRIPASILAEFYPRDSRH
# B10: H2.0 (protein)
# chain: MLLHESAASMEQSMPENLSTHMYGECEVNPTLAKCPDPVNVDHELPTKESCASTTIVSTSPTSATSTTKVKLSFSVDRLLGSEPEESHRQSSSSPSTKSCCDGSILACCSFPHCFSQANAESRRFGHATLPPTFTPTSSHTYPFVGLDKLFPGPYMDYKSVLRPTPIRAAEHAAPTYPTLATNALLRFHQHQKQQHQQHHHHQHHPKHLHQQHKPPPHNSTTASALLAPLHSLTSLQLTQQQQRFLGKTPQQLLDIAPTSPAAAAAATSQNGAHGHGGGNGQGNASAGSNGKRKRSWSRAVFSNLQRKGLEIQFQQQKYITKPDRRKLAARLNLTDAQVKVWFQNRRMKWRHTRENLKSGQEKQPSAVPESGGVFKTSTPSGDGTPQEALDYSSDSCSSVDLSEQADEDDNIEINVVE
# Legend:
# Experiment in all cases: MAPPIT interaction score (arbitrary units); higher = stronger binary interaction signal, active = hit call of the paper
# CG5883 = conditions: MAPPIT configuration: N-N; pair source set: RRS
# CG6664 = conditions: MAPPIT configuration: N-N; pair source set: DPIM
# CG6683 = conditions: MAPPIT configuration: N-N; pair source set: Lit-BS-16
# CG8654 = conditions: MAPPIT configuration: N-N; pair source set: DPIM
# vih = conditions: MAPPIT configuration: N-N; pair source set: Curagen_low_conf
# CG6933 = conditions: MAPPIT configuration: N-N; pair source set: Lit-BS-16
# CG5174 = conditions: MAPPIT configuration: N-N; pair source set: Curagen_high_conf
# CG5662 = conditions: MAPPIT configuration: N-N; pair source set: screen_2
# CG5854 = conditions: MAPPIT configuration: N-N; pair source set: Curagen_high_conf
# Zip88E = conditions: MAPPIT configuration: N-N; pair source set: Lit-BS-16
# CG6712 = conditions: MAPPIT configuration: N-N; pair source set: DPIM
# CG5708 = conditions: MAPPIT configuration: N-C; pair source set: screen_4
# Polr3F = conditions: MAPPIT configuration: N-C; pair source set: screen_3
# hale = conditions: MAPPIT configuration: N-N; pair source set: screen_1
# pasi2 = conditions: MAPPIT configuration: N-N; pair source set: Lit-BS-16
# 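Note: HEK293T cells with Epo stimulation, STAT-responsive firefly luciferase reporter, fold induction versus unstimulated cells divided by the larger fold induction of two negative controls lacking either bait or prey.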
binder,measurement,setting,value
B1,MAPPIT interaction score,CG5883,-0.604
B2,MAPPIT interaction score,CG6664,-0.12
B3,MAPPIT interaction score,CG6683,-0.52
same,MAPPIT interaction score,CG8654,0.0556
same,MAPPIT interaction score,vih,-0.155
B4,MAPPIT interaction score,CG6933,-0.387
B5,MAPPIT interaction score,CG6933,0.0283
B6,MAPPIT interaction score,CG5174,0.0423
B7,MAPPIT interaction score,CG5662,4.82 (active)
B8,MAPPIT interaction score,CG5854,-0.136
same,MAPPIT interaction score,Zip88E,0.425
B9,MAPPIT interaction score,CG6712,-0.225
B10,MAPPIT interaction score,CG5708,2.81
same,MAPPIT interaction score,Polr3F,2.33
same,MAPPIT interaction score,hale,0.405
same,MAPPIT interaction score,pasi2,2.43
